PPARg SRC-3 ag: PPARgamma agonists recruiting SRC-3 coactivator, primary screen, biochemical. Peroxisome proliferator-activated receptor gamma (Homo sapiens), P37231. biochemical PPARgamma/SRC-3 coactivator recruitment assay. activation, % at 8 µM. actives 0.26% (n = 200,000). AID 731, 2007; in the data active = activation above about 23%;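 note: 0% = DMSO and 100% = reference agonist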
Target sequence (P37231 whole entry, looked up): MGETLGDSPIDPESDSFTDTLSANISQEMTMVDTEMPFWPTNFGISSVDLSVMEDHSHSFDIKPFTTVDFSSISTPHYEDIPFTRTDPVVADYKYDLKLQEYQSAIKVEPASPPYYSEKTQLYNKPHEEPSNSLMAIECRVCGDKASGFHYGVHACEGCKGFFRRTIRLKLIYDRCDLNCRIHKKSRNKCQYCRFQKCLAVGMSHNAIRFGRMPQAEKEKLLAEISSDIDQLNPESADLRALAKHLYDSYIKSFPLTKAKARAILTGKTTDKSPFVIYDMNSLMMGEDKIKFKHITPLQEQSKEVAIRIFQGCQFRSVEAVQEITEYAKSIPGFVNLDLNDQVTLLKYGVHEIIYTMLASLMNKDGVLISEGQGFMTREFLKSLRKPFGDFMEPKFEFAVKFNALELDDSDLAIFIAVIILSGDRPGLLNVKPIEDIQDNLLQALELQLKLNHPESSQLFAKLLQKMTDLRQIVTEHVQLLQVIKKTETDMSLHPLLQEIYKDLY
SRC1 TRFRET art: TR-FRET detection interference compounds, primary screen, artefact control for PPARgamma SRC-1 recruitment agonists, biochemical, TR-FRET emission ratio. actives 0.34% (n = 99,000). TR-FRET ratio at 8 µM. TR-FRET detection artefact counter-screen; hits give high values; in the data active = TR-FRET ratio above about 2300
PPARg SRC-1 ag: PPARgamma agonists recruiting SRC-1 coactivator, primary screen, biochemical | Peroxisome proliferator-activated receptor gamma (Homo sapiens), P37231 | PPARgamma-SRC-1 coactivator recruitment biochemical assay | activation, % at 8 µM | actives 0.41% (n = 200,000); in the data active = activation above about 19%;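 note: 0% = DMSO and 100% = reference agonist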
SRC2 TRFRET art: TR-FRET signal artefacts, primary screen, artefact control for PPARgamma SRC-2 agonist project, biochemical; TR-FRET ratio at 8 µM; AID 1049, 2008; actives 0.4% (n = 200,000); TR-FRET artefact counter-screen; hits give high values
SRC3 TRFRET art: TR-FRET detection interference compounds, artefact control for PPARgamma SRC-3 recruitment agonists, biochemical, TR-FRET ratio | actives 0.39% (n = 99,000) | AID 1048, 2008 | TR-FRET ratio at 8 µM | TR-FRET artefact counter-screen, PPARgamma/SRC-3 format; hits give high values
PPARg SRC-2 ag: agonists of PPARg-SRC-2 recruitment, primary screen, biochemical, HTS. PPARgamma LBD-SRC-2 recruitment. activation, % at 8 µM. actives 0.34% (n = 200,000); in the data active = activation above about 22%;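 note: 0% = vehicle and 100% = reference agonist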
The depositor's hits bear a star. Rows were chosen to be rich in hits. Some 0.9% of all compounds tested hit in one or more screens of this group. Cut-off read from the data, not from the text of the source, unless noted: active = TR-FRET ratio above about 2000; inactive = the rest.

For CN(CP(=O)(O)CN(C)S(C)(=O)=O)S(C)(=O)=O the results were PPARg SRC-3 ag 4, PPARg SRC-1 ag 21*, SRC2 TRFRET art 1670 and PPARg SRC-2 ag 1.
Screening CC(=O)c1ccc(NC(=O)COC(=O)c2ccccc2Sc2ccccc2C#N)cc1 returned PPARg SRC-3 ag 0, SRC1 TRFRET art 1874, PPARg SRC-1 ag -3, SRC2 TRFRET art 1691, SRC3 TRFRET art 2465* and PPARg SRC-2 ag 0.
For N#Cc1ccccc1Sc1ccccc1C(=O)OCC(=O)NC12CC3CC(CC(C3)C1)C2 the results were PPARg SRC-3 ag 1, SRC1 TRFRET art 2330*, PPARg SRC-1 ag 0, SRC2 TRFRET art 2682*, SRC3 TRFRET art 3416* and PPARg SRC-2 ag -11.
For Cc1cc(=O)[nH]c(N/N=C/c2sccc2C)n1 the results were PPARg SRC-3 ag 3, SRC1 TRFRET art 1872, PPARg SRC-1 ag 7, SRC2 TRFRET art 1625, SRC3 TRFRET art 1636 and PPARg SRC-2 ag 9.
Screening CN(CC(=O)Nc1ccc(S(=O)(=O)N2CCCC2)cc1)Cc1c(F)cccc1Cl returned PPARg SRC-3 ag 2, SRC1 TRFRET art 1720, PPARg SRC-1 ag 9, SRC2 TRFRET art 1845, SRC3 TRFRET art 1391 and PPARg SRC-2 ag 5.
Screening Cc1c(NS(=O)(=O)c2ccc3c(c2)OCCO3)cccc1-c1nc2cccnc2s1 returned PPARg SRC-3 ag 3, PPARg SRC-1 ag 10, SRC2 TRFRET art 1991* and PPARg SRC-2 ag -3.
For CC1CCc2c(sc3nc(SCC(=O)NCc4ccco4)nc(N)c23)C1 (configuration not stated) the results were PPARg SRC-3 ag 4, PPARg SRC-1 ag 21*, SRC2 TRFRET art 1582 and PPARg SRC-2 ag 14.
For CC(OC(=O)c1cc2sccc2n1C)C(=O)NCc1cccs1 (configuration not stated) the results were PPARg SRC-3 ag 8, PPARg SRC-1 ag 24*, SRC2 TRFRET art 1517 and PPARg SRC-2 ag 1.
For CCCCNC(=O)c1ccc2c(SCC(=O)O)c3c(nc2c1)CCCC3 the results were PPARg SRC-3 ag 0, SRC1 TRFRET art 1557, PPARg SRC-1 ag -4, SRC2 TRFRET art 1528, SRC3 TRFRET art 1511 and PPARg SRC-2 ag -4.
For CCOC(=O)C1CCN(c2nc(-c3ccc(C)cc3)nc3ccccc23)CC1 the results were PPARg SRC-3 ag -1, SRC1 TRFRET art 1903, PPARg SRC-1 ag 2, SRC2 TRFRET art 1765, SRC3 TRFRET art 1536 and PPARg SRC-2 ag 6.
CC(C)N1CCN(Cc2ccc(Oc3ncccn3)cc2)CC1CCO (configuration not stated) was read as PPARg SRC-3 ag 2, SRC1 TRFRET art 2154, PPARg SRC-1 ag 21*, SRC2 TRFRET art 1545, SRC3 TRFRET art 1564 and PPARg SRC-2 ag -4.
Screening Cc1ccc(-c2cc(-c3ccccc3)c(C#N)c(N)n2)o1 returned PPARg SRC-3 ag -4, PPARg SRC-1 ag 8, SRC2 TRFRET art 1836 and PPARg SRC-2 ag 5.
Screening Cc1cccc(Nc2ccc(C(=O)N3CCOCC3)cn2)c1 returned PPARg SRC-3 ag 3, SRC1 TRFRET art 2076, PPARg SRC-1 ag 9, SRC2 TRFRET art 1985*, SRC3 TRFRET art 1601 and PPARg SRC-2 ag 7.
Cc1ccc(COc2ccsc2C(=O)NN)cc1 was read as PPARg SRC-3 ag 1, SRC1 TRFRET art 1589, PPARg SRC-1 ag 0, SRC2 TRFRET art 1492, SRC3 TRFRET art 1650 and PPARg SRC-2 ag -12.
For C[C@@H]1CN(c2c(F)c(N)c3c(=O)c(C(=O)O)cn(C4CC4)c3c2F)C[C@H](C)N1 the results were PPARg SRC-3 ag -4, SRC1 TRFRET art 1730, PPARg SRC-1 ag -9, SRC2 TRFRET art 1376, SRC3 TRFRET art 1381 and PPARg SRC-2 ag 3.
Screening COc1ccc(C)cc1NC(=O)c1ccccc1NS(=O)(=O)c1cccc2cccnc12 returned PPARg SRC-3 ag 7, SRC1 TRFRET art 1876, PPARg SRC-1 ag 0, SRC2 TRFRET art 1482, SRC3 TRFRET art 1557 and PPARg SRC-2 ag -3.
Cc1cc(N2C(=O)C(O)=C(C(=O)c3ccco3)C2c2ccc(O)cc2)no1 (configuration not stated) was read as PPARg SRC-3 ag -11, PPARg SRC-1 ag 0, SRC2 TRFRET art 1340 and PPARg SRC-2 ag 8.
For CCOc1ccc(NC(=O)CSc2nnc(COc3c(C)cccc3C)o2)cc1 the results were PPARg SRC-3 ag 5, PPARg SRC-1 ag -1, SRC2 TRFRET art 1486 and PPARg SRC-2 ag 3.
CSc1ncccc1C(=O)OCC(=O)c1ccc(Br)s1 was read as PPARg SRC-3 ag 16, SRC1 TRFRET art 2355*, PPARg SRC-1 ag 11, SRC2 TRFRET art 1749, SRC3 TRFRET art 3227* and PPARg SRC-2 ag 15.
Cc1cc(C)c(S(=O)(=O)Cc2ccccc2)c(=O)[nH]1 was read as PPARg SRC-3 ag 1, SRC1 TRFRET art 1820, PPARg SRC-1 ag 3, SRC2 TRFRET art 1533, SRC3 TRFRET art 1331 and PPARg SRC-2 ag -1.
Screening Cc1cc(OCC(=O)Nc2ccc3oc(-c4ccncc4)nc3c2)ccc1Cl returned PPARg SRC-3 ag 1, PPARg SRC-1 ag 42*, SRC2 TRFRET art 1643 and PPARg SRC-2 ag 9.
`Cc1ccc(CSc2nnc3ccc(-c4ccncc4)nn23)cc1` gave PPARg SRC-3 ag 3, SRC1 TRFRET art 1602, PPARg SRC-1 ag -8, SRC2 TRFRET art 1680, SRC3 TRFRET art 1556 and PPARg SRC-2 ag -1.
`CC(=O)c1c(C)[nH]c(C(=O)OCC(=O)N2c3ccccc3NC(=O)C2(C)C)c1C` gave PPARg SRC-3 ag 4, SRC1 TRFRET art 1881, PPARg SRC-1 ag 5, SRC2 TRFRET art 1484, SRC3 TRFRET art 1598 and PPARg SRC-2 ag -9.
For COc1ccc(N2C(=O)CC(Nc3ccc(C(=O)O)cc3)C2=O)cc1OC (configuration not stated) the results were PPARg SRC-3 ag 5, SRC1 TRFRET art 2011, PPARg SRC-1 ag 5, SRC2 TRFRET art 1699, SRC3 TRFRET art 1527 and PPARg SRC-2 ag 9.
Screening CCOC(=O)c1cc(-c2ccc3c(c2)OCO3)nc2onc(C)c12 returned PPARg SRC-3 ag -4, PPARg SRC-1 ag 2, SRC2 TRFRET art 1971* and PPARg SRC-2 ag 10.
Brc1ccc2nc(-c3c[nH]c4ccccc34)cn2c1 was read as PPARg SRC-3 ag 8, SRC1 TRFRET art 2053, PPARg SRC-1 ag 9, SRC2 TRFRET art 1999*, SRC3 TRFRET art 1691 and PPARg SRC-2 ag 7.
Screening CC(=O)N1N=C(c2cccs2)CC1c1ccc(C)o1 (configuration not stated) returned PPARg SRC-3 ag 1, SRC1 TRFRET art 2339*, PPARg SRC-1 ag 11, SRC2 TRFRET art 1750, SRC3 TRFRET art 1805 and PPARg SRC-2 ag 4.
